About 83,000 compounds went through this panel and 20% of them were active in at least one assay; those are over-represented in the sample as a whole.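 Step 1: grow cells in 96-well plates. Step 2: add test compound at a single concentration. Step 3: incubate 48 h. Step 4: record percent growth.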 The source made the active and inactive calls. The calls were made as follows: active = growth percent below 10; inactive = the rest.
Assays:
Assay in all cases: NCI-60 one-dose screen, 48 h (100 = growth as untreated, 0 = no growth, -100 = all killed)
[1] = system: DU-145 prostate; details: 10 µM unless noted
[2] = system: K-562 leukemia; details: 10 µM unless noted
[3] = system: MALME-3M melanoma; details: 10 µM unless noted
[4] = system: MDA-MB-231 breast; details: 10 µM unless noted
[5] = system: RXF 393 renal; details: 10 µM unless noted
[6] = system: SF-268 CNS; details: 10 µM unless noted
[7] = system: SF-539 CNS; details: 10 µM unless noted
[8] = system: UACC-257 melanoma; details: 10 µM unless noted
[9] = system: M14 melanoma; details: 10 µM unless noted
[10] = system: HCT-15 colon; details: 10 µM unless noted
[11] = system: HT29 colon; details: 10 µM unless noted
[12] = system: SNB-75 CNS; details: 10 µM unless noted
[13] = system: SNB-19 CNS; details: 10 µM unless noted
[14] = system: U251 CNS; details: 10 µM unless noted
[15] = system: PC-3 prostate; details: 10 µM unless noted
[16] = system: SK-MEL-5 melanoma; details: 10 µM unless noted
[17] = system: UACC-62 melanoma; details: 10 µM unless noted
[18] = system: LOX IMVI melanoma; details: 10 µM
[19] = system: SK-MEL-28 melanoma; details: 10 µM unless noted
[20] = system: SF-295 CNS; details: 10 µM unless noted

Measured: growth

Oc1c(Cl)cc(Cl)cc1C(c1cc(Cl)cc(Cl)c1O)C(Cl)(Cl)Cl
active: [2] 9.05% | [3] -27% | [4] -25.1% | [5] -30.7% | [7] 4.37% | [8] -24.9% | [10] 2.87% | [11] 7.53% | [12] -7.64% | [14] 4.24% | [15] -7.63% | [16] -38.8% | [18] 0.701%
inactive: [1] 19.3% | [6] 11.6% | [9] 17.9% | [13] 19.2% | [17] 11.8% | [19] 30.4%

CCCCCCCCCCCCNCCCc1ccccc1
active: [2] 2.28% | [11] 7.89%
inactive: [1] 84% | [3] 82.5% | [4] 61.3% | [6] 80.6% | [20] 102% | [7] 69.6% | [8] 82% | [9] 52% | [10] 23.9% | [12] 64.7% | [13] 92.2% | [15] 78.9% | [17] 57.2% | [19] 73.4%

CCc1cccc(CC)c1N1C(=O)C=CC1=O
inactive: [1] 112% | [2] 23.8% | [3] 121% | [4] 132% | [6] 97.6% | [20] 106% | [7] 107% | [8] 81.6% | [9] 86.6% | [10] 104% | [11] 113% | [12] 93.8% | [13] 105% | [14] 100% | [15] 110% | [16] 98.1% | [17] 112% | [18] 106% | [19] 119%

Cc1nnc(N/N=C/c2ccc([N+](=O)[O-])o2)[nH]c1=O
active: [3] -30.8% | [20] -40.4% | [7] -8.83% | [14] 4.33% | [15] 3.62% | [16] -24.3%
inactive: [1] 19.4% | [2] 10.7% | [4] 28.7% | [6] 19.4% | [8] 33.5% | [9] 26.2% | [10] 15.7% | [11] 27.5% | [12] 42.3% | [13] 11.6% | [17] 10.6% | [18] 11% | [19] 25.4%

CCCCCCC1N=C(N)N=C(N)N1c1cccc(Cl)c1 (centres undefined)
inactive: [1] 34.3% | [2] 20.1% | [3] 40.9% | [4] 68% | [6] 19.6% | [20] 13.8% | [8] 63.9% | [9] 31.7% | [10] 84.2% | [11] 17.9% | [13] 26.9% | [14] 33.6% | [15] 29.3% | [16] 28.3% | [18] 17.1% | [19] 40%
active: [7] 5.72% | [12] -0.752%

COc1cc(OC)c(/C=C/c2c3ccccc3cc[n+]2C)c(OC)c1
active: [2] 5.35% | [20] -32.3% | [8] -16.7% | [11] 1.89% | [16] -14% | [18] -39.1%
inactive: [1] 36.5% | [3] 33.3% | [4] 42.4% | [6] 26.3% | [7] 31.9% | [9] 41.7% | [10] 97.9% | [12] 12.3% | [13] 35.8% | [15] 19.2% | [17] 15.7% | [19] 30.1%

CN(Cc1ccccc1)c1ccc(SC#N)cc1
inactive: [1] 103% | [2] 31.8% | [3] 82.4% | [5] 68.3% | [6] 85% | [20] 95.4% | [7] 87.7% | [8] 102% | [9] 84% | [10] 71.8% | [11] 52.3% | [12] 81.3% | [13] 93.3% | [14] 73.4% | [15] 27.4% | [16] 98.2% | [17] 97% | [18] 45% | [19] 101%

Cc1nc([N+](=O)[O-])c(Sc2nncc(-c3ccccc3)n2)n1C
inactive: [1] 67.3% | [2] 89.7% | [4] 92.6% | [6] 93.5% | [20] 144% | [7] 106% | [8] 29.8% | [9] 88.2% | [10] 68% | [11] 84.5% | [12] 76.6% | [13] 116% | [14] 79.4% | [15] 98.1% | [16] 96% | [17] 82.2% | [18] 82.2% | [19] 89.1%
active: [3] -7.36%

COc1ccc2nc3cc(Cl)ccc3c(NCCCCCN3CCCCC3)c2c1
active: [1] -3.46% | [2] -13.9% | [3] -84.7% | [5] -72.1% | [6] -36.4% | [7] -89.7% | [8] -74.8% | [9] -81.9% | [10] -32.2% | [11] -41.3% | [12] -98.1% | [13] 2.99% | [14] -74.5% | [15] -45.3% | [16] -96.9% | [17] -67.9% | [18] -80.4% | [19] -79.9%
inactive: [20] 43.2%

O=C1CSC(=S)N1Cc1cccnc1
inactive: [1] 25% | [3] 102% | [4] 106% | [6] 107% | [20] 120% | [7] 93.6% | [8] 59.5% | [9] 85.1% | [10] 58.3% | [12] 83.3% | [13] 110% | [15] 85.1% | [16] 99.8% | [17] 87.6% | [18] 17.5% | [19] 92.1%
active: [2] 7.08%

O=[n+]1c2ccccc2n([O-])c2cc(Cl)ccc21
inactive: [1] 94.9% | [2] 45.3% | [3] 85.1% | [4] 87.6% | [6] 28.1% | [20] 63.5% | [7] 53.1% | [8] 80.7% | [9] 104% | [10] 43.7% | [11] 74.1% | [12] 50.7% | [13] 94.2% | [15] 50.2% | [17] 81% | [19] 99.2%

CC(C)N=C(N)/N=C(\N)Nc1ccc2ccc3ccccc3c2c1
active: [1] -89.5% | [2] -42.3% | [3] -89.6% | [5] -89.7% | [6] -64.7% | [20] -89.1% | [7] -98.9% | [8] -79.1% | [9] -76.8% | [10] -91.5% | [11] -84.4% | [12] -20.7% | [13] -92.6% | [15] -7.75% | [16] -98.1% | [17] -75.6% | [19] -78.2%

Cc1nn(CCO)c(C)c1N=[N+]([O-])c1c(C)nn(CCO)c1C
inactive: [4] 98.6% | [6] 81.3% | [20] 100% | [7] 89.1% | [12] 52.4% | [13] 98.2% | [14] 69.6% | [15] 76.6% | [16] 71.5% | [17] 61% | [18] 16% | [19] 83.2%
active: [1] -9.05% | [2] -31.8% | [3] -59.9% | [8] -56.2% | [9] -61.6% | [10] -4.21% | [11] -14%

Oc1ccc(Cl)cc1C(c1cc(Cl)ccc1O)C(Cl)(Cl)Cl
inactive: [3] 11.9% | [6] 20.2% | [20] 10.1% | [7] 31.4% | [8] 72.1% | [13] 24% | [14] 11.8% | [16] 29.1% | [19] 38.8%
active: [1] -47.8% | [2] 4.51% | [4] -63.6% | [9] 0.872% | [11] 4.03% | [12] 4.39% | [15] 6.26% | [18] -62.8%

CCCCOS(=O)(=O)c1ccccc1
inactive: [1] 112% | [2] 106% | [3] 94.5% | [4] 106% | [6] 105% | [20] 120% | [7] 102% | [8] 106% | [9] 112% | [10] 102% | [11] 104% | [12] 85.9% | [13] 103% | [15] 101% | [16] 117% | [18] 97.1% | [19] 126%

Oc1c(C(Nc2ccccc2)c2ccccc2)ccc2cccnc12 (centres undefined)
active: [20] 6.25%
inactive: [1] 57.8% | [2] 32.1% | [3] 87.6% | [5] 74.9% | [6] 33.4% | [7] 27.2% | [8] 64.3% | [9] 45.8% | [10] 29.4% | [11] 44.5% | [12] 70.8% | [13] 46.8% | [14] 25.7% | [15] 28.9% | [16] 19.7% | [17] 31.4% | [18] 31.6% | [19] 53.3%

N#CC1c2ccccc2C=CN1C(=O)CCCl (centres undefined)
inactive: [1] 77.7% | [2] 32.3% | [4] 103% | [6] 104% | [7] 104% | [8] 79.9% | [9] 97.3% | [10] 84.9% | [11] 78.3% | [12] 75.9% | [13] 107% | [15] 104% | [16] 101% | [17] 106% | [18] 32.6% | [19] 105%
active: [3] 5.05%

CCOC(=O)NC(/C=C/c1ccccc1)NC(=O)OCC
inactive: [1] 109% | [2] 107% | [3] 109% | [5] 121% | [6] 101% | [20] 104% | [7] 98.9% | [8] 98.3% | [9] 103% | [10] 105% | [11] 101% | [12] 96.6% | [13] 98.4% | [14] 94.5% | [15] 96.9% | [16] 106% | [17] 97.7% | [18] 99.8% | [19] 105%

— PubChem BioAssay (NCI)
